Results as given in PubChem BioAssay (Tox21).
Values joined by “and” are separate entries in the source; they are usually repeats but may differ in a detail not shown here. Equal values may be shown once. Inconclusive results are not listed. Active and inactive are the calls of the source. Unless noted, calls follow the shape of the dose curve; as a rule, active = well fitted curve in the direction sought with a large enough effect in the repeat runs; inconclusive = weak or mixed curves; inactive = no such curve, though single readings can be large; an effect the other way counts as inactive or inconclusive.

Experiments:
[1] = biological target: Acetylcholinesterase (Homo sapiens) (UniProt P22303); test: Acetylcholinesterase (AChE) small molecule antagonists: enzyme-based qHTS assay (AID 1347397; calls by dose curve; also: nearly all actives have a fitted effect of over 55% in size); conditions: Potency: AChE enzyme activity inhibition; outcome: AChE enzyme activity inhibition
How it was run: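 rhAChE 50 mU/mL (dispensed) + cpd or DMSO, 30 min RT; add DTNB/acetylthiocholine cocktail, 10 min RT; colorimetric thiocholine readout. qHTS, 1536-well format.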

[2] = biological target: Acetylcholinesterase (Homo sapiens) (UniProt P22303); test: Acetylcholinesterase (AChE) small molecule antagonists: fluorescence cell-based qHTS assay (AID 1347398; calls by dose curve; also: nearly all actives have a fitted effect of over 50% in size; also: potency is read from the fitted curve at half-maximal effect); conditions: Potency: AChE activity; outcome: AChE activity
How it was run: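 Read-out is Thiolite Green fluorescence at Ex/Em = 490/520 nm, formed by reaction with thiocholine released when cellular AChE in SH-SY5Y cells hydrolyzes acetylthiocholine. Compounds were preincubated 30 min at 37 C before substrate.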

[3] = biological target: Acetylcholinesterase (Homo sapiens) (UniProt P22303); test: Acetylcholinesterase (AChE) small molecule antagonists: enzyme-based qHTS assay with human liver microsomes (AID 1347399; calls by dose curve; also: nearly all actives have a fitted effect of over 60% in size); conditions: Potency: qHTS inhibition; outcome: qHTS inhibition
How it was run: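 Recombinant human AChE (50 mU/mL in the enzyme mix) and human liver microsomes (0.25 mg/mL final) were preincubated with compound and NADPH (0.25 mg/mL final) for 30 min at 37 C. Acetylthiocholine/DTNB was then added; thiocholine was read colorimetrically after 10 min at room temperature.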

[4] = biological target: Cytochrome P450 2D6 (Homo sapiens) (UniProt P10635); test: Cytochrome P450 Family 2 Subfamily D Member 6 (CYP2D6) small molecule antagonists: luciferase reporter qHTS assay (AID 1671196); also: nearly all actives have a fitted effect of over 50% in size; also: potency is read from the fitted curve at half-maximal effect; as to activity change, negative = inhibition: series mostly up to about 120 µM
How it was run: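 Inhibition of CYP2D6 was gauged by loss of luminescence, since light produced tracks the luciferin generated from a proluciferin substrate. A 10 min room-temperature preincubation preceded 1 h NADPH-supported turnover.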

[5] = biological target: Cytochrome P450 2C19 (Homo sapiens) (UniProt P33261); test: Cytochrome P450 Family 2 Subfamily C Member 19 (CYP2C19) small molecule antagonists: luciferase reporter qHTS assay (AID 1671197); also: nearly all actives have a fitted effect of over 65% in size; also: potency is read from the fitted curve at half-maximal effect; as to activity change, negative = inhibition: series mostly up to about 120 µM
How it was run: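 Luminescent readout of CYP2C19 activity: luciferin product detected 20 min after adding detection reagent. Before that, compound and enzyme-substrate mix preincubated 10 min at room temperature; NADPH-regenerating system started a 1 h, 37C reaction. Ketoconazole as positive control.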

[6] = biological target: Cytochrome P450 2C9 (Homo sapiens) (UniProt P11712); test: Cytochrome P450 Family 2 Subfamily C Member 9 (CYP2C9) small molecule antagonists: luciferase reporter qHTS assay (AID 1671198); also: nearly all actives have a fitted effect of over 50% in size; also: potency is read from the fitted curve at half-maximal effect; as to activity change, negative = inhibition: series mostly up to about 120 µM
How it was run: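 Enzyme-substrate mix preincubated with compound 10 min at room temperature; reaction started with NADPH regeneration solution, 1 h 37C. Luminescent luciferin product read after 20 min detection reagent.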

[7] = biological target: Cytochrome P450 1A2 (Homo sapiens) (UniProt P05177); test: Cytochrome P450 Family 1 Subfamily A Member 2 (CYP1A2) small molecule antagonists: luciferase reporter qHTS assay (AID 1671199); also: nearly all actives have a fitted effect of over 50% in size; also: potency is read from the fitted curve at half-maximal effect; as to activity change, negative = inhibition: series mostly up to about 120 µM
How it was run: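 Signal from luciferin formed by CYP1A2 from a proluciferin substrate is read as luminescence, expressed in relative luminescence units. Compounds sit with enzyme 10 min, NADPH-driven reaction runs 1 h, all at room temperature.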

[8] = biological target: Voltage-gated inwardly rectifying potassium channel KCNH2 (Homo sapiens) (UniProt Q12809); test: Human Ether-a-go-go-Related Gene (hERG) channel small molecule antagonists: fluorescence cell-based qHTS assay (AID 1671200); also: nearly all actives have a fitted effect of over 50% in size; also: potency is read from the fitted curve at half-maximal effect;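 as to activity change, negative = inhibition: hERG-expressing U2OS cells given a thallium stimulus after FluxOR II dye loading; series mostly up to about 77 µM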
How it was run: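 U2OS cells expressing the channel were plated at 1000 cells/well, incubated overnight at 37 C, then loaded with FluxOR II thallium-sensitive dye for 1 h at room temperature in the dark, with a further 10 min at room temperature before stimulation.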

[9] = biological target: Cytochrome P450 3A4 (Homo sapiens) (UniProt P08684); test: Cytochrome P450 Family 3 Subfamily A Member 4 (CYP3A4) small molecule antagonists: luciferase reporter qHTS assay (AID 1671201); also: nearly all actives have a fitted effect of over 50% in size; also: potency is read from the fitted curve at half-maximal effect; as to activity change, negative = inhibition: series mostly up to about 120 µM
How it was run: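 P450-Glo CYP3A4 system with proluciferin substrate; compounds preincubated 10 min RT with enzyme-substrate mix, then NADPH regeneration added for 1 h RT. Detection reagent 20 min, luminescence read as relative luminescence units.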
% is scaled to controls: 0 for no effect and ±100 for the full control effect.

Sequence of Cytochrome P450 2C9 (Homo sapiens) (P11712 whole entry, looked up): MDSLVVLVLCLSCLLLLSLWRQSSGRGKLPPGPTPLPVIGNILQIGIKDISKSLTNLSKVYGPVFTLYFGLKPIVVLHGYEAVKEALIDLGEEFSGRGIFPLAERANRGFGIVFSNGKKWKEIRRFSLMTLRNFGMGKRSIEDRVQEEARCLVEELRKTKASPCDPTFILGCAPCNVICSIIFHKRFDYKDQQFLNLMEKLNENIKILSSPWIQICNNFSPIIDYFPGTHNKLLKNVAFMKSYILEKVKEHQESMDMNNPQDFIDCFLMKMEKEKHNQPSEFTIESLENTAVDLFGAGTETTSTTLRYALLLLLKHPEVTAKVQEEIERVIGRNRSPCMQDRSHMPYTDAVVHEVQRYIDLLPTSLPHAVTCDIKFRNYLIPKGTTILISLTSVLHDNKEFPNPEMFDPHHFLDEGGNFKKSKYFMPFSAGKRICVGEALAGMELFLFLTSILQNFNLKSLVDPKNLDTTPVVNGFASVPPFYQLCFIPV
Sequence of Cytochrome P450 1A2 (Homo sapiens) (P05177 whole entry, looked up): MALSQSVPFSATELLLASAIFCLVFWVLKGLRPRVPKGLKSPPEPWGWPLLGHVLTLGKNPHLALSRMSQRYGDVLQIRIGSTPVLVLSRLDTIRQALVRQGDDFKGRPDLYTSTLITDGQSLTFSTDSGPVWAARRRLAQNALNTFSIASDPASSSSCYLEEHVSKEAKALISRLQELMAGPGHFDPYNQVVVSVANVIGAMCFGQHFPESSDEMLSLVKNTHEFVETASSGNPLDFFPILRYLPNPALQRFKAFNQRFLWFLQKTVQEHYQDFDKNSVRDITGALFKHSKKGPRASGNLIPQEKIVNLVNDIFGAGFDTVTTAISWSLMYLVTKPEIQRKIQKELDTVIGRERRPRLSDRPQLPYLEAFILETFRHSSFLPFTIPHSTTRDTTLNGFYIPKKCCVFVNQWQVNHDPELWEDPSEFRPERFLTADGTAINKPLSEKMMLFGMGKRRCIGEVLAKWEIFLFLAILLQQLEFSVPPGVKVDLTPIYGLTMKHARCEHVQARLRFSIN
Sequence of Voltage-gated inwardly rectifying potassium channel KCNH2 (Homo sapiens) (Q12809 whole entry, looked up): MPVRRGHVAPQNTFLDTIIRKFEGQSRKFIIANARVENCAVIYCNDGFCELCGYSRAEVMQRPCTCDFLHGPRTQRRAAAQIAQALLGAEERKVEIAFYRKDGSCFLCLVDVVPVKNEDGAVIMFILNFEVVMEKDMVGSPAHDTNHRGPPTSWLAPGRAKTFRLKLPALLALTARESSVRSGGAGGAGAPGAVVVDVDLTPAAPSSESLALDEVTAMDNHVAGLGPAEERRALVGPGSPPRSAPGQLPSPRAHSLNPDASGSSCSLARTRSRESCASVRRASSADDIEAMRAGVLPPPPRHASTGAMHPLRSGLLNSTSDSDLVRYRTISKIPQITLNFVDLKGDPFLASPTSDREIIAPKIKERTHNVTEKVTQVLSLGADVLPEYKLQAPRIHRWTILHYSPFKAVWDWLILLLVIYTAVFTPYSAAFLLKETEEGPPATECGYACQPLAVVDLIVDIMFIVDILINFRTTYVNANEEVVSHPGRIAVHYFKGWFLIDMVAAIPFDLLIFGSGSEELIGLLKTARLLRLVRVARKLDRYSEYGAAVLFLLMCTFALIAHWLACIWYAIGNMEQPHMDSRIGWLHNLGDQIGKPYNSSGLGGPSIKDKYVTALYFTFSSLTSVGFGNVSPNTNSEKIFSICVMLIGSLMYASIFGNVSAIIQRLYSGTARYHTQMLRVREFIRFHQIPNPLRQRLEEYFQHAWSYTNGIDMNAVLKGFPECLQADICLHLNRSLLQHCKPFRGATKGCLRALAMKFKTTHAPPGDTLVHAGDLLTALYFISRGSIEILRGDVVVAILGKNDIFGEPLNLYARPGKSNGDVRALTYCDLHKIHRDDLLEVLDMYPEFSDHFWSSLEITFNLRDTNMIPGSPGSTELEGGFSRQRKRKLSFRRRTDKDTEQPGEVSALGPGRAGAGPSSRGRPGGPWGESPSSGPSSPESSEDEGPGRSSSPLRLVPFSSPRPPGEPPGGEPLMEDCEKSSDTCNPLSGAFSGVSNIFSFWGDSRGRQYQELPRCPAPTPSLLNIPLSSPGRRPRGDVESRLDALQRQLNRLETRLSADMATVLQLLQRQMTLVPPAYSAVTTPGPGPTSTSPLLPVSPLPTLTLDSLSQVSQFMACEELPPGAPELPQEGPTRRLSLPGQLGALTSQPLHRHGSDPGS
Sequence of Acetylcholinesterase (Homo sapiens) (P22303 whole entry, looked up): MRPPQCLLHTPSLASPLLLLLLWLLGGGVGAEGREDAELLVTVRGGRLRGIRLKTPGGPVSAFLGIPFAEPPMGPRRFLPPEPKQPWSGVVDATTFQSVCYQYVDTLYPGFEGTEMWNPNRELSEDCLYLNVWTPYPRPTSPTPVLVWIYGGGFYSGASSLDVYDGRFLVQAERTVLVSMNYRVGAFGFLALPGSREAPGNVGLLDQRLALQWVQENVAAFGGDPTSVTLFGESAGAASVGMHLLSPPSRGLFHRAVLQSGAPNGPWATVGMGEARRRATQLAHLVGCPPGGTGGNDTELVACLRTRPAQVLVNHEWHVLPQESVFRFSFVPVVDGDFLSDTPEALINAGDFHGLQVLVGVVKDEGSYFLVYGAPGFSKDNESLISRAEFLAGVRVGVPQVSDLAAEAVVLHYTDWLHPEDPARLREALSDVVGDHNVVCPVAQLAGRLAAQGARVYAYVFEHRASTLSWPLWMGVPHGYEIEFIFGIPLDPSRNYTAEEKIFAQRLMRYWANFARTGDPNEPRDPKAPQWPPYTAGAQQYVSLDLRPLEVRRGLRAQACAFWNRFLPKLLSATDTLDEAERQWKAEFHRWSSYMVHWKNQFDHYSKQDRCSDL
Sequence of Cytochrome P450 2D6 (Homo sapiens) (P10635 whole entry, looked up): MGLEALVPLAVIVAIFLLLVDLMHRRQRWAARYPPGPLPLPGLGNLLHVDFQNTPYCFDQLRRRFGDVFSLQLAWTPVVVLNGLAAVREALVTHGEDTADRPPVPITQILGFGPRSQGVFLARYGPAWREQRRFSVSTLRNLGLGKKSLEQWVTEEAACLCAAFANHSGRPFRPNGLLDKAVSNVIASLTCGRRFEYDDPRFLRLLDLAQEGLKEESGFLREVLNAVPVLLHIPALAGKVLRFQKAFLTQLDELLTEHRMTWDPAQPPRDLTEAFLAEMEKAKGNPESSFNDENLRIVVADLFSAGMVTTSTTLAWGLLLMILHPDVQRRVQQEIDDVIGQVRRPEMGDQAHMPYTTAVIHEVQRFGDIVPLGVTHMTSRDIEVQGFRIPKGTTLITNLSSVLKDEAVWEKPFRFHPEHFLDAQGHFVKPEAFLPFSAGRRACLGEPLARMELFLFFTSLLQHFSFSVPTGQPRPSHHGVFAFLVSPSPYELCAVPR
Sequence of Cytochrome P450 2C19 (Homo sapiens) (P33261 whole entry, looked up): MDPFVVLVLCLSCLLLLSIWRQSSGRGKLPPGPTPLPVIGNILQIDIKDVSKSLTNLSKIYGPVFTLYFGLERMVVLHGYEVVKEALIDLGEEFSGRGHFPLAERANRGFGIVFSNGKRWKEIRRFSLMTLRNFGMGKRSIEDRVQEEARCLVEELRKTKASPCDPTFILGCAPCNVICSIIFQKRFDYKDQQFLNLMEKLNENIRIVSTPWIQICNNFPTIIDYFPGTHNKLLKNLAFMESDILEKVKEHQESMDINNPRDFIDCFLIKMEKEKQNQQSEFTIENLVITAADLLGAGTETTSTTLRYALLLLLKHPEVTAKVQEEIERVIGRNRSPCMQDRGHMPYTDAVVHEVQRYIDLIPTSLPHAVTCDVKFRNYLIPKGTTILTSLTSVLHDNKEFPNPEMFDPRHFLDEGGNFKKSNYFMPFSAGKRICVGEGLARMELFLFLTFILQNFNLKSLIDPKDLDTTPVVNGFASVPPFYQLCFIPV
Sequence of Cytochrome P450 3A4 (Homo sapiens) (P08684 whole entry, looked up): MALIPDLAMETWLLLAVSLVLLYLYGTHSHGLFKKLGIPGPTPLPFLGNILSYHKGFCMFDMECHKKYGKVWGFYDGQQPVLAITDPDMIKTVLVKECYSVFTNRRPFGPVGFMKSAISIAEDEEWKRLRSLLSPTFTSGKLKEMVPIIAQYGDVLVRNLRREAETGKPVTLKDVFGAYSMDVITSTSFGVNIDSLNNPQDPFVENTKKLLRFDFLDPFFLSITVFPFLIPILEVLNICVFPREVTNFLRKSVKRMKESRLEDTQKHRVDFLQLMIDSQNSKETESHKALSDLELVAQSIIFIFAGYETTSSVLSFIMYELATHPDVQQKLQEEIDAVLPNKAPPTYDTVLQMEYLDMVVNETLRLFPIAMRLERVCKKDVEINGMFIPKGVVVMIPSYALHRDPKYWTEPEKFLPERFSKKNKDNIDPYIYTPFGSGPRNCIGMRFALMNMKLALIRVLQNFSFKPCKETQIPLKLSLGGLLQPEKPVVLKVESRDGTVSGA

CCOP(=O)(O)C(N)=O
inactive: Potency [1] | Potency [2] | Potency [3] | Potency [4] | Potency [5] | Potency [6] | Potency [7] | Potency [8] | Potency [9]

CCOC(C(=O)OCCN(C)C)(c1ccccc1)c1ccccc1
inactive: Potency [1] | Potency [2] | Potency [3] | Potency [7] | Potency [8]
active: Potency [4] 2.75 µM | Potency [5] 8.71 µM | Potency [6] 11 µM

CN1CC[C@]23c4c5ccc(O)c4O[C@H]2[C@@H](O)C=C[C@H]3[C@H]1C5
inactive: Potency [1]

CN(C)c1ccc(N=O)cc1
active: Potency [4] 17.9 µM and 25.2 µM | Potency [5] 5.66 µM and 8.94 µM | Potency [6] 35.7 µM and 39.9 µM | Potency [7] 35.7 µM and 39.9 µM
inactive: Potency [1] | Potency [2] | Potency [3] | Potency [8]

CCCC(C)(COC(N)=O)COC(=O)NC(C)C (stereo unspecified)
inactive: Potency [1] | Potency [2] | Potency [3] | Potency [4] | Potency [6] | Potency [7] | Potency [8] | Potency [9]
active: Potency [5] 20 µM and 8.71 µM

c1ccc2sc(SNC3CCCCC3)nc2c1
active: Potency [4] 19.8 µM and 35.6 µM | Potency [5] 31.4 µM and 22.4 µM | Potency [6] 31.4 µM and 17.8 µM | Potency [7] 55.8 µM and 35.6 µM
inactive: Potency [1] | Potency [2] | Potency [3] | Potency [8] | Potency [9]

OCC1CO1 (stereo unspecified)
inactive: Potency [1] | Potency [2] | Potency [3] | Potency [4] | Potency [5] | Potency [6] | Potency [7] | Potency [8] | Potency [9]

CCCC[N+]1(C)[C@@H]2CC(OC(=O)[C@H](CO)c3ccccc3)C[C@H]1[C@@H]1O[C@@H]12 (stereo partly specified)
inactive: Potency [1] | Potency [2] | Potency [3] | Potency [5] | Potency [6] | Potency [7] | Potency [8] | Potency [9]
active: Potency [4] 1.55 µM

CCCCCBr
inactive: Potency [1] | Potency [2] | Potency [3] | Potency [4] | Potency [5] | Potency [6] | Potency [7] | Potency [8] | Potency [9]

O=S(=O)(c1ccccc1)c1ccccc1
inactive: Potency [1] | Potency [2] | Potency [3] | Potency [4] | Potency [6] | Potency [7] | Potency [8] | Potency [9]
active: Potency [5] 63.3 µM

C=CCN1C[C@H](C)N([C@H](c2ccc(C(=O)N(CC)CC)cc2)c2cccc(OC)c2)C[C@H]1C
active: Potency [4] 3.09 µM | Potency [8] 3.01 µM
inactive: Potency [1] | Potency [2] | Potency [3] | Potency [5] | Potency [6] | Potency [7]

CN(C)C(=O)Nc1cccc(OC(=O)NC(C)(C)C)c1
active: Potency [7] 39.9 µM
inactive: Potency [1] | Potency [2] | Potency [3] | Potency [4] | Potency [5] | Potency [6] | Potency [8] | Potency [9]

CCCCCCCCn1sccc1=O
inactive: Potency [1] | Potency [2] | Potency [3]
active: Potency [4] 11.3 µM | Potency [5] 10.1 µM and 23.5 µM | Potency [6] 10.1 µM and 9.37 µM | Potency [7] 28.3 µM and 23.5 µM | Potency [8] 21.9 µM | Potency [9] 28.3 µM and 37.3 µM

CCOP(=S)(OCC)SCSc1cc(Cl)ccc1Cl
inactive: Potency [1] | Potency [2] | Potency [3] | Potency [4] | Potency [5] | Potency [6] | Potency [7] | Potency [8] | Potency [9]

CC[N+]1(CCOC(=O)C(O)(c2ccccc2)c2ccccc2)CCCCC1
inactive: Potency [1] | Potency [2] | Potency [3] | Potency [5] | Potency [6] | Potency [7] | Potency [8] | Potency [9]
active: Potency [4] 0.977 µM

CC(C)(C)c1ccc(CCOc2ncnc3ccccc23)cc1
inactive: Potency [1] | Potency [2] | Potency [3] | Potency [5] | Potency [6] | Potency [7] | Potency [8] | Potency [9]
active: Potency [4] 71 µM

CCC1CCC(=O)O1 (stereo unspecified)
active: Potency [5] 45.2 µM
inactive: Potency [1] | Potency [2] | Potency [3] | Potency [4] | Potency [6] | Potency [8] | Potency [9]

FC(Cl)(Cl)C(F)(Cl)Cl
inactive: Potency [1] | Potency [2] | Potency [3] | Potency [4] | Potency [5] | Potency [6] | Potency [8] | Potency [9]

Nc1c(Br)cc(Br)c2c1C(=O)c1ccccc1C2=O
inactive: activity change, negative = inhibition [1] 0.0969% [at 23.6 µM] | activity change, negative = inhibition [2] 2.58% [at 23.8 µM] | activity change, negative = inhibition [3] 0.243% [at 23.6 µM] | activity change, negative = inhibition [4] 0.314% [at 23.6 µM] | activity change, negative = inhibition [5] -3.63% [at 23.6 µM] | activity change, negative = inhibition [6] -2.78% [at 23.6 µM] | activity change, negative = inhibition [8] -6.02% [at 15.8 µM] | activity change, negative = inhibition [9] 1.74% [at 23.6 µM]
active: Potency [7] 0.168 µM

O=CC=O
inactive: Potency [1] | Potency [2] | Potency [3] | Potency [4] | Potency [5] | Potency [6] | Potency [7] | Potency [8] | Potency [9]

CCOP(=S)(S)OCC
active: Potency [2] 42.1 µM | Potency [5] 33.4 µM | Potency [6] 21.1 µM
inactive: Potency [1] | Potency [3] | Potency [4] | Potency [8] | Potency [9]

CC(Oc1cc(Cl)c(Cl)cc1Cl)C(=O)O (stereo unspecified)
active: Potency [6] 31.8 µM
inactive: Potency [1] | Potency [2] | Potency [3] | Potency [4] | Potency [5] | Potency [8] | Potency [9]

COc1cc(C[C@@H](C)N)c(OC)cc1Br
inactive: Potency [1] | Potency [2] | Potency [3] | Potency [5] | Potency [6] | Potency [8] | Potency [9]
active: Potency [4] 11.6 µM | Potency [7] 36.5 µM

CCCCC(CC)COC(=O)c1c(Br)c(Br)c(Br)c(Br)c1C(=O)OCC(CC)CCCC (stereo unspecified)
inactive: Potency [1] | Potency [2] | Potency [3] | Potency [4] | Potency [5] | Potency [6] | Potency [7] | Potency [8] | Potency [9]
